Measured values: PubChem BioAssay (Tox21)
Several values for one entry are separate records, joined by “and”; a condition that tells them apart may be missing. Equal values may be shown once. Records with an inconclusive call do not appear. Entries that show only a call come without a potency. More than one record can exist for a structure, and the calls need not agree. Activity calls are given as the source filed them. The call rests on the fitted dose curve; in most records, active means well fitted inhibition curve with a large enough effect in the repeat runs; inconclusive means weak or mixed curves, or effect the other way; inactive means no such curve, though single readings can be large or run the other way.

biological target: Androgen receptor (Homo sapiens) (UniProt P10275); experiment: qHTS assay to identify small molecule antagonists of the androgen receptor (AR) signaling pathway using the MDA cell line (AID 743042; further: nearly all actives have a fitted effect of over 55% in size); conditions: MDA-kb2 AR-luc, MMTV luciferase, R1881 antagonist, 16 h; series mostly up to 70.3 µM
Sequence (P10275 whole entry, looked up): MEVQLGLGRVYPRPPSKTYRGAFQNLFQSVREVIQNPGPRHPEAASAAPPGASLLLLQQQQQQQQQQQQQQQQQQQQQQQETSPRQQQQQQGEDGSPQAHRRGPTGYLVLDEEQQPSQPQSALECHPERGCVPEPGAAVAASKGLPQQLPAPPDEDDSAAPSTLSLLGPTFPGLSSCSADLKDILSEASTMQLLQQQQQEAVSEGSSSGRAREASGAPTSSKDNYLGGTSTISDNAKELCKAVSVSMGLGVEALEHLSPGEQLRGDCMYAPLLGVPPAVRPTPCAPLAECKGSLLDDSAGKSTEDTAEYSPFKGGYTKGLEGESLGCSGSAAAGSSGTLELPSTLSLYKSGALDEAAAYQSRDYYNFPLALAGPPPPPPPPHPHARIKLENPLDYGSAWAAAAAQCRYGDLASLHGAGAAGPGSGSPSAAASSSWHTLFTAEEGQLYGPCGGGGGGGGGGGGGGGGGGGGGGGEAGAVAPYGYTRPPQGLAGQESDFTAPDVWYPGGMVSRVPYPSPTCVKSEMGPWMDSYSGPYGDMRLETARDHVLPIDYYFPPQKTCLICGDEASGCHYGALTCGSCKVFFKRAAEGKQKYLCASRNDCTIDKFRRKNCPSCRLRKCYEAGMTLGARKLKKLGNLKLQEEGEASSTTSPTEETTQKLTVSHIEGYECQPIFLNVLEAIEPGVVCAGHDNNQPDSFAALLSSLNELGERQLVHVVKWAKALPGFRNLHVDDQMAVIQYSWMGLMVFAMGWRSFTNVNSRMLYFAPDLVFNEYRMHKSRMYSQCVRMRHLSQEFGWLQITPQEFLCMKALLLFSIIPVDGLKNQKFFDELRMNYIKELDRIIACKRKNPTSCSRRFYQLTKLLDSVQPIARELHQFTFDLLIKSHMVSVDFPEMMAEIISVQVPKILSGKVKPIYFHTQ
Excerpt: U.S. Tox21 Program National Center for Advancing Translational Sciences [NCATS] NIH Chemical Genomics Center [NCGC] U.S. Environmental Protection Agency [EPA] National Institutes of Environmental Health Sciences [NIEHS] National Toxicology Program [NTP] U.S. Food and Drug Administration [FDA] Tox21 Assay Overview: Androgen receptor (AR), a nuclear hormone receptor, plays a critical role in AR-dependent prostate cancer and other androgen related diseases. Endocrine disrupting chemicals (EDCs) and their interactions with steroid hormone receptors like AR may cause disruption of normal endocrine function as well as interfere with metabolic homeostasis, reproduction, developmental and behavioral functions. To identify the compounds that inhibit AR signaling, MDA-kb2 AR-luc cell line (from ATCC, deposited by Wilson et al.) was used to screen the Tox21 10K compound library. MDA-kb2 AR-luc cell line is human breast carcinoma cell line that was stably transfected with a luciferase reporter gene under control of the MMTV promoter containing response elements for both androgen receptor (AR) and glucocorticoid receptor (GR).
Tox21 Assay Protocol Summary: MDA-kb2 cells were dispensed at 3,000 cells/4 uL/well of culture medium into white wall/solid-bottom 1536-well plates using a Multidrop Combi (ThermoFisher Scientific, Waltham, MA) dispenser. After the assay plates were incubated at a 37C and 0% CO2 for 5 hr, 23 nL of compounds dissolved in DMSO, positive controls or DMSO only was transferred to the assay plate by a Pintool station (Kalypsys, San Diego, CA), followed by addition of 1 uL of agonist (R1881) in culture medium using a Bioraptr Flying Reagent Dispenser (FRD) workstation (Beckman Coulter, Indianapolis, IN, USA). The plates were incubated at a 37C and 0% CO2 for 16 h. After 15.5 h incubation, 1uL of CellTiter-Fluor reagent (Promega, Madison, WI) was added using a Bioraptr FRD to each plate for measuring cytotoxicity. The fluorescence intensity was quantified on a ViewLux plate reader (PerkinElmer, Shelton, CT) following 30 min incubation at 37C and 0% CO2. For measuring luciferase reporter gene activity, 4 uL of ONE-Glo reagent (Promega) was added to each plate using a Bioraptr FRD and luminescence was quantified on a ViewLux (PerkinElmer) plate reader after 30 min incubation at room temperature.
Potency means the concentration at half of the fitted maximal effect.

SMILES	Potency
N=C1C=CC(=C(c2ccc(N)cc2)c2ccc(N)cc2)C=C1	2.43 µM (active)
Cc1nc(-c2ccc3c(c2)CCN(CCC2CCC(NC(=O)/C=C/c4ccc(F)cc4)CC2)CC3)no1 (stereo not given)	inactive
CCCCCCCCCCCCCCCCCC[N+](C)(C)Cc1ccccc1	12.3 µM (active)
Fc1ccc([C@@H]2CCNC[C@H]2COc2ccc3c(c2)OCO3)cc1	21.1 µM (active)
C[C@@H]1C[C@H]2[C@@H]3CCC4=CC(=O)C=C[C@]4(C)[C@@]3(Cl)[C@@H](O)C[C@]2(C)[C@@]1(OC(=O)c1ccco1)C(=O)CCl	inactive
Cc1ccc(O)c2ncccc12	13.3 µM (active)
CC[C@H](c1ccc(O)cc1)[C@@H](CC)c1ccc(O)cc1	inactive and 54.5 µM (active)
CCCCCCCCCCC=O	inactive
CCc1oc2ccccc2c1C(=O)c1cc(Br)c(O)c(Br)c1	inactive
COc1ccc(C(=O)/C(Br)=C\C(=O)O)cc1	23.7 µM (active) and 30.6 µM (active)
CCN(Cc1cccnc1)C(=O)c1cccc(Cl)c1[C@]1(C)C(=O)N(Cc2ccc(OC)cc2OC)c2ccc(Cl)cc21	12.8 µM (active)
O=C(Nc1cccc([N+](=O)[O-])c1)c1cc2ccccc2cc1O	6.86 µM (active)
Clc1ccc2nsnc2c1NC1=NCCN1	inactive
CCC(C)Nc1ccc(NC(C)CC)cc1 (stereo not given)	8.8 µM (active)
O=S1(=O)CC(Cl)(Cl)C(Cl)(Cl)C1	2.17 µM (active)
CCCCCCCC/C=C/CCCCCCCC1=NCCN1CCO	inactive
O=C(c1ccc(F)cc1)C1CCN(CCn2c(=O)[nH]c3ccccc3c2=O)CC1	inactive
CCCCCCCCCCn1cc[n+](CCCCCCCCCC)c1C	2.17 µM (active)
ON=C1CCCC1	inactive
CCCCCCOC(=O)c1ccc(O)cc1	inactive

SMILES	Potency
[Cl][Bi]([Cl])([c]1ccccc1)([c]1ccccc1)[c]1ccccc1	13.6 µM (active)
CCCCCCCCCCCCCC[P+](CCCC)(CCCC)CCCC (tested in a mixture with another compound)	3.46 µM (active)
N#CSc1ccc(N)c([N+](=O)[O-])c1	61.5 µM (active)
Clc1ccc2cc3ccccc3cc2c1	inactive
CN1CCC(Nc2ncc3ncnc(Nc4ccc(F)c(Cl)c4)c3n2)CC1	inactive
O=C(Oc1ccccc1)c1ccccc1C(=O)Oc1ccccc1	54.5 µM (active)
CCCCCCCCCCCCCCCC(=O)OC[C@H](O)[C@H]1OC(=O)C(O)=C1O	inactive
CCCCC(CC)CN=C(N)NC(N)=NCCCCCCN=C(N)NC(N)=NCC(CC)CCCC (stereo not given)	16.8 µM (active)
C=CC(=O)OCC(CO)(COCC(COC(=O)C=C)(COC(=O)C=C)COC(=O)C=C)COC(=O)C=C	1.07 µM (active)
O=C1CCCc2c1cc1ccc3cccc4ccc2c1c34	inactive
Cc1cc(O)c2ccccc2c1O	inactive
NNC(=O)c1cccc(C(=O)NN)c1	inactive
CC(C)C(C)(C)C(C)(C)C(C)(C)S	inactive
Nc1ccc(N)c2ccccc12	17.2 µM (active)
NC(=O)N1C(=O)C(C(=O)c2cc(Cl)cs2)c2cc(F)c(Cl)cc21 (stereo not given)	inactive
CC(C)(C)CC(C)(C)c1ccc(O)c(Cc2ccc(Cl)cc2Cl)c1	inactive
Nc1ccc2c3c(cccc13)-c1ccccc1-2	inactive
CS(=O)(=O)CCNCc1ccc(-c2ccc3ncnc(Nc4ccc(OCc5cccc(F)c5)c(Cl)c4)c3c2)o1	inactive
Oc1ccc(N=Nc2ccccc2)cc1	inactive
OCCN(CCO)c1nc(N2CCCCC2)c2nc(N(CCO)CCO)nc(N3CCCCC3)c2n1	inactive
